According to PubChem BioAssay (Tox21):
Records with an inconclusive call do not appear. Active and inactive are the calls of the source. Unless noted, the call rests on the fitted dose curve; in most records, active means well fitted curve in the direction sought with a large enough effect in the repeat runs; inconclusive means weak or mixed curves; inactive means no such curve, though single readings can be large; an effect the other way counts as inactive or inconclusive.

Key:
[1] = biological target: Retinoic acid receptor RXR-alpha (Homo sapiens) (UniProt P19793); assay: qHTS assay to identify small molecule agonists of the RXR signaling pathway (AID 1159527; calls by dose curve; further: nearly all actives have a fitted effect of over 35% in size; further: potency means the concentration at half of the fitted maximal effect)
Retinoic acid receptor RXR-alpha (Homo sapiens), sequence (P19793 whole entry, looked up): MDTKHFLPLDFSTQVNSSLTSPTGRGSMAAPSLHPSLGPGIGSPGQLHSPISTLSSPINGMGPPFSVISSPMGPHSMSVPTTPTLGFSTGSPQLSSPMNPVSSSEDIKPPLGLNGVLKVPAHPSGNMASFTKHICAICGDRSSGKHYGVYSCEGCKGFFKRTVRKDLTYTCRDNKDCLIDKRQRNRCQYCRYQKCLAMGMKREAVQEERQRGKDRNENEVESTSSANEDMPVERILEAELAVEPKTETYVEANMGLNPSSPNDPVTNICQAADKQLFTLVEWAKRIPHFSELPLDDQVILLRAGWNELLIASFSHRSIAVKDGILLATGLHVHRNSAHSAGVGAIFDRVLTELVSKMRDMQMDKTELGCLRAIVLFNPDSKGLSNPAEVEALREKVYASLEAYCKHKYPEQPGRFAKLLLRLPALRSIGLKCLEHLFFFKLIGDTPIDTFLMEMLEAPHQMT
Outline: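 Compounds in DMSO were added to RXR-alpha-UAS-bla HEK 293T cells kept in 2% charcoal-stripped serum, and incubated 16 hr at 37 C with 5% CO2. Reporter signal came from a 2 hr B/G FRET substrate step.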

[2] = qHTS assay to identify small molecule agonists of the RXR signaling pathway - cell viability counter screen (AID 1159529);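 further: HEK 293T cells carrying an RXR-alpha UAS beta-lactamase reporter; series mostly up to about 77 µM; nearly all actives have a fitted effect of over 50% in size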
Outline: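 Counter screen: CellTiter-Glo luminescence. Cells: RXR-alpha-UAS-bla HEK 293T. Medium: 2% charcoal-stripped FBS. Treatment: 16 h, 37 C. Reagent incubation: 30 min, RT.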

[3] = qHTS assay to identify small molecule antagonists of the retinoid acid receptor (RAR) signaling pathway - cell viability counter screen (AID 1159551); further: nearly all actives have a fitted effect of over 35% in size
Outline: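 Retinol-stimulated (1 uM final) C3RL4 cells, compound 6 h, 37 C; readout CellTiter-Glo luminescence (ATP) after 30 min RT incubation.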

[4] = qHTS assay to identify small molecule antagonists of the retinoic acid receptor (RAR) signaling pathway (AID 1159552; further: nearly all actives have a fitted effect of over 50% in size)
Outline: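 Antagonism of retinol-induced RARE reporter activity was measured in C3RL4 cells. Exposure to compounds and 1 uM final retinol lasted 6 hr at 37 C, with luminescence as endpoint.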

[5] = qHTS assay to identify small molecule agonists of the retinoic acid receptor (RAR) signaling pathway (AID 1159553)
Outline: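 Reporter readout comes from luciferase under RARE control in C3RL4 cells; compound exposure lasts 6 hr at 37 C in 5% CO2, and luminescence is recorded following a 30 min room-temperature incubation with reagent.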

[6] = qHTS assay to identify small molecule antagonists of the estrogen related receptor (ERR) signaling pathway from Tox21 library - cell viability counter screen (AID 1224834); further: nearly all actives have a fitted effect of over 30% in size
Outline: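 After 17.5 h of compound exposure at 37 C, ERR cells are incubated with CellTiter-Fluor for 30 min and fluorescence intensity serves as the viability measure.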

[7] = biological target: Luciferin 4-monooxygenase (Photinus pyralis) (UniProt P08659); assay: qHTS assay to identify small molecule inhibitors of firefly luciferase (AID 1224835); further: series mostly up to about 120 µM; nearly all actives have a fitted effect of over 25% in size
Luciferin 4-monooxygenase (Photinus pyralis), sequence (P08659 whole entry, looked up): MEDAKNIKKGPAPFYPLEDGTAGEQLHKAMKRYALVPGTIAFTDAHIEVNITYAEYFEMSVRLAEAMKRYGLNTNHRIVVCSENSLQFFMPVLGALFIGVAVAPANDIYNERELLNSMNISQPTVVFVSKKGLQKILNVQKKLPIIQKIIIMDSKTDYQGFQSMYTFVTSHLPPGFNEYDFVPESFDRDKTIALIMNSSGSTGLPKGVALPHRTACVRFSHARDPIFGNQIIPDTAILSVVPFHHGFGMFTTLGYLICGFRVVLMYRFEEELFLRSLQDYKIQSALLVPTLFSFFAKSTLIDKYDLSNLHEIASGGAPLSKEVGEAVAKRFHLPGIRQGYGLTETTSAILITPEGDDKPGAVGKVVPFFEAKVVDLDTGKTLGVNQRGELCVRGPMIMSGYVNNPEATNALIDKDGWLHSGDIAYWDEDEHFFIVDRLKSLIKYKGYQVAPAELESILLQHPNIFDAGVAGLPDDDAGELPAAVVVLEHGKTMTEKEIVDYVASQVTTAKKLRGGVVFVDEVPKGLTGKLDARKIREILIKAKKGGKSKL
Outline: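 Quantitative HTS format; KM concentrations of both substrates. Purified P. pyralis FLuc activity quantified from luminescence images.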

[8] = qHTS assay to identify small molecule agonists of the constitutive androstane receptor (CAR) signaling pathway - cell viability counter screen (AID 1224836); further: series mostly up to about 92 µM; nearly all actives have a fitted effect of over 45% in size
Outline: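 Double-stable HepG2 hepatoma cells (hCAR plus CYP2B6-2.2kb) are treated for 23 h at 37 C with test compounds in 15-point concentration series. PK11195 at 0.75 uM final is co-added. Cell viability is quantified by CellTiter-Fluor.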

[9] = qHTS assay to identify small molecule antagonists of the constitutive androstane receptor (CAR) signaling pathway - cell viability counter screen (AID 1224837); further: series mostly up to about 92 µM; nearly all actives have a fitted effect of over 45% in size
Outline: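 Counter screen run in HepG2-CYP2B6-hCAR cells: 4 hr settle, compound titration (15 concentrations) with 50 nM CITCO, 23 hr at 37 C/5% CO2, CellTiter-Fluor fluorescence.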

[10] = biological target: Nuclear receptor subfamily 1 group I member 3 (Homo sapiens) (UniProt Q14994); assay: qHTS assay to identify small molecule agonists of the constitutive androstane receptor (CAR) signaling pathway (AID 1224839);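 further: HepG2 cells stably carrying human CAR and a CYP2B6 luciferase reporter; series mostly up to about 92 µM; nearly all actives have a fitted effect of over 15% in size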
Nuclear receptor subfamily 1 group I member 3 (Homo sapiens), sequence (Q14994 whole entry, looked up): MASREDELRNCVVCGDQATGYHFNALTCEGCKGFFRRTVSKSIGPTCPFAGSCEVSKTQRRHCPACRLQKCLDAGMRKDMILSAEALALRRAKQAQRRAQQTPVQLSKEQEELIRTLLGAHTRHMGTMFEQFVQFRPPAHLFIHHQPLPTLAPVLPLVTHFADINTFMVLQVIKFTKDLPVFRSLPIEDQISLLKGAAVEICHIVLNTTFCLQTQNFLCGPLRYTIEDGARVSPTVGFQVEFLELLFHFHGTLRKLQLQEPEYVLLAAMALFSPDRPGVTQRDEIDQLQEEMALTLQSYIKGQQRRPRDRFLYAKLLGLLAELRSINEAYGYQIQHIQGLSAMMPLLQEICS
Outline: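 Readout: firefly luciferase luminescence via ONE-Glo. System: HepG2 double-stable for hCAR and CYP2B6-2.2kb. Conditions: 15-point compound titration, PK11195 at 0.75 uM final, 24 h incubation.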

[11] = qHTS assay to identify small molecule antagonists of the estrogen related receptor signaling pathway with the pleiotropic PPARgamma coactivator (PGC) from Tox21 10K library - cell viability counter screen (AID 1224840; active means well fitted cell-killing curve with a large enough effect in the repeat runs, not every such curve was filed as active; further: nearly all actives have a fitted effect of over 40% in size)
Outline: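 Following seeding of 2,000 PGC/ERR cells/well and 6 hours' incubation, test compounds were delivered in DMSO. The plates then sat 17.5 hours at 37 C before a fluorogenic live-cell protease reagent (CellTiter-Fluor) was read after 30 min.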

[12] = qHTS assay to identify small molecule antagonists of the estrogen related receptor signaling pathway with the pleiotropic PPARgamma coactivator (PGC) from Tox21 10K library (AID 1224841; call rule not given here; further: series mostly up to about 92 µM; actives are mostly falling curves and most rising ones were filed inactive; nearly all actives have a fitted effect of over 50% in size)
Outline: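 qHTS antagonist format: PGC/ERR cells, 2k/well, compound in DMSO by pin transfer after 6 h attachment, 18 h treatment at 37 C, One-Glo luminescence read at 30 min.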

[13] = qHTS assay to identify small molecule agonists of the estrogen related receptor signaling pathway with the pleiotropic PPARgamma coactivator (PGC) from Tox21 10K library (AID 1224842); further: nearly all actives have a fitted effect of over 15% in size
Outline: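 PGC/ERR reporter cells (NTP line) were seeded 2,000 per well, rested 6 h at 37 C/5% CO2, then pin-dosed with compounds in DMSO for 18 h at 37 C; luciferase read by One-Glo luminescence after 30 min at room temperature.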

[14] = biological target: Nuclear receptor subfamily 1 group I member 3 (Homo sapiens) (UniProt Q14994); assay: qHTS assay to identify small molecule antagonists of the constitutive androstane receptor (CAR) signaling pathway (AID 1224838);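 further: HepG2 cells stably expressing hCAR with CYP2B6 luciferase reporter stimulated by CITCO; nearly all actives have a fitted effect of over 40% in size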
Outline: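 Cell line: HepG2 double-stable for hCAR and CYP2B6-2.2kb reporter. Agonist: CITCO, 50 nM final. Compounds: 15 concentrations, 24 h, 37 C. Detection: ONE-Glo luminescence.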

Measured: Potency

C1CSCCS1
inactive: [1] | [2] | [3] | [4] | [5] | [6] | [7] | [8] | [9] | [10] | [11] | [12] | [13]

O=S(=O)(O)C(F)(F)F
inactive: [1] | [2] | [3] | [4] | [5] | [6] | [7] | [8] | [9] | [14] | [10] | [11] | [12] | [13]

CN1C(=O)CC(c2ccccc2)C1=O (stereo not drawn)
inactive: [1] | [2] | [3] | [4] | [5] | [6] | [7] | [8] | [9] | [10] | [11]

CC(=O)OC(C)OC(C)=O
active: [1] 2.01 µM
inactive: [2] | [3] | [4] | [5] | [6] | [7] | [8] | [9] | [10] | [11]

COC(=O)C(C)O (stereo not drawn)
active: [1] 12.6 µM
inactive: [2] | [3] | [4] | [5] | [6] | [7] | [8] | [9] | [11]

CC(=O)OC1C2(C)CCC(C2)C1(C)C (stereo not drawn)
inactive: [1] | [2] | [3] | [4] | [5] | [6] | [7] | [8] | [9] | [11] | [12] | [13]

CCOC(=O)[C@H](CCc1ccccc1)N[C@@H](C)C(=O)N1Cc2cc(OC)c(OC)cc2C[C@H]1C(=O)O
inactive: [1] | [2] | [3] | [4] | [5] | [6] | [7] | [8] | [9] | [11]

C=C(C)C(=O)OCCOP(=O)(O)O
inactive: [1] | [2] | [3] | [4] | [5] | [6] | [7] | [8] | [9] | [10] | [11]

CC(CNC1CCCCC1)OC(=O)c1ccccc1 (stereo not drawn)
inactive: [1] | [2] | [3] | [4] | [5] | [6] | [7] | [8] | [9] | [14] | [11] | [12] | [13]

CS(=O)(=O)c1ccc([C@@H](O)[C@@H](CF)NC(=O)C(Cl)Cl)cc1
inactive: [1] | [2] | [3] | [4] | [5] | [6] | [7] | [8] | [9] | [10] | [11]

OCCN(CCO)c1ccccc1
inactive: [1] | [2] | [3] | [4] | [5] | [6] | [7] | [8] | [9] | [11]

CC(C)S
inactive: [1] | [2] | [3] | [4] | [5] | [6] | [7] | [8] | [9] | [11] | [12] | [13]

C/C(=N\O)[C@@H](C)NCC(C)(C)CN[C@H](C)/C(C)=N/O
inactive: [1] | [2] | [3] | [4] | [5] | [6] | [7] | [8] | [9] | [11]

FC(F)(F)C(F)(F)C(F)(F)C(F)(F)C(F)(F)C(F)(F)C(F)(F)C(F)(F)Br
inactive: [1] | [2] | [3] | [4] | [5] | [6] | [7] | [8] | [9] | [10] | [11] | [12] | [13]

CN1CCN(c2c(F)cc3c(=O)c(C(=O)O)cn(CCF)c3c2F)CC1
inactive: [1] | [2] | [3] | [4] | [5] | [6] | [7] | [8] | [9] | [11]

CCOC(=O)NCCC[Si](OCC)(OCC)OCC
inactive: [1] | [2] | [3] | [4] | [5] | [6] | [7] | [8] | [9] | [14] | [11] | [12] | [13]

C=Cc1ccccc1
inactive: [1] | [2] | [3] | [4] | [5] | [6] | [7] | [8] | [9] | [10] | [11]

NC(=O)Cc1cccc(C(=O)c2ccccc2)c1N
inactive: [1] | [2] | [3] | [4] | [5] | [6] | [7] | [8] | [9] | [10] | [11]

Cc1cc(S(=O)(=O)O)c(N)cc1Cl
inactive: [1] | [2] | [3] | [4] | [5] | [6] | [8] | [9] | [14] | [10] | [11]

O=C1Nc2ccc([N+](=O)[O-])cc2C1=O
inactive: [1] | [2] | [3] | [4] | [5] | [7] | [8] | [9] | [10] | [11]

CCCCCCC
inactive: [1] | [2] | [3] | [4] | [5] | [6] | [8] | [9] | [14] | [10] | [11]

CC(Oc1c(Cl)cccc1Cl)C1=NCCN1 (stereo not drawn)
inactive: [1] | [2] | [3] | [4] | [6] | [7] | [8] | [9] | [11] | [13]
